# Experimental data reported in PubChem BioAssay AID434927 (Sanford-Burnham Center for Chemical Genomics, 2010).
# The source made the active and inactive calls.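 Rule for the calls: active = inhibition above about 23% in any of six single-dose repeats (limit read from the data); inactive = the rest.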
# Target: Intestinal-type alkaline phosphatase (Homo sapiens) (UniProt P09923)
# Test: human IAP inhibitors, confirmation, biochemical, luminescence, single concentration, uHTS hits (AID 434927);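 note: plate controls were DMSO wells with enzyme for no effect and wells lacking enzyme for full effect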
# Conditions: purified human IAP, CDP-Star luminescence, 30 min; at 8.3 µM; stronger effect = higher value
# Intestinal-type alkaline phosphatase (Homo sapiens), sequence (P09923 whole entry, looked up): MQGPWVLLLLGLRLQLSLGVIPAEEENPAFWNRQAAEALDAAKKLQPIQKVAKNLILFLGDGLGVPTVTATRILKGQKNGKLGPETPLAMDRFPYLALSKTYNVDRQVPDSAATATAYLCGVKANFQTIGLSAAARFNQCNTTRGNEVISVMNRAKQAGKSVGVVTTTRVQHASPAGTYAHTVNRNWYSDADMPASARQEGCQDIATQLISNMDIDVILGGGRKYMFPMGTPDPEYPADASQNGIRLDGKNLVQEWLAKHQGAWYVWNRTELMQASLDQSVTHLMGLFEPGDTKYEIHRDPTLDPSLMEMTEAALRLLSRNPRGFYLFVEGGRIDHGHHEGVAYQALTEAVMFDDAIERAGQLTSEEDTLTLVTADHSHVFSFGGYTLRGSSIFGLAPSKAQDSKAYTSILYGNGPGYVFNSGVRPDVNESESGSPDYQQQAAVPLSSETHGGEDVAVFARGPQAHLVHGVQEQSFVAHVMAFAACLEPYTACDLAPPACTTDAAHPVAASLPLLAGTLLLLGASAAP
row,Structure (SMILES),inhibition
1,CNc1nnc(-c2cc3ccccc3oc2=O)s1,33.1% (active)
2,CC(/C=N/NC(=O)CCn1nnc2ccccc21)=C\c1ccccc1,-88.8% (inactive)
3,CCC1CCCCN1C1Sc2ccc(C(=O)OC)cc2NC1=O (stereo not drawn),-69.1% (inactive)
4,COc1ccccc1N(C)S(=O)(=O)c1ccc(Cl)c(C(=O)NNC(=O)c2ccccc2O)c1,59.4% (active)
5,CCOC(=O)c1cnc(-n2nc(C)cc2C)nc1NNc1nc(C)cc(C)n1,71.7% (active)
6,COc1cc(Cl)ccc1OCc1cc(C(=O)N2CCCCCCC2)no1,34.5% (active)
7,CN(C)c1ccc(N=Nc2ccccc2Br)cc1,-104% (inactive)
8,NC(=O)c1ccc(NC(=O)C2CCCC2)cc1,-40.2% (inactive)
9,CCN(CC)c1ccc(/C=N/NC(=O)c2nnn(-c3nonc3N)c2C(C)C)c(O)c1,32.4% (active)
10,C=CCn1c(O)c(N=Nc2ccccc2O)c2ccccc21,36.2% (active)
11,O=C(N/N=C/c1c(O)ccc2ccccc12)c1[nH]ncc1Br,42.8% (active)
12,C=CCN1C(=O)/C(=C\C=C2\N(C)c3ccccc3C2(C)C)SC1=S,-267% (inactive)
13,COc1cccc(/C=N/Nc2nc(-c3cccnc3)nc3ccccc23)c1,-0.0482% (inactive)
14,O=C(NNC(=S)NC(=O)c1ccccc1[N+](=O)[O-])c1ccccc1O,27.4% (active)
15,Cc1ccc(NC(=O)NNC(=O)c2cc3ccccc3cc2O)cc1,-69.5% (inactive)
16,COc1ccc(NC(=S)NNC(=O)c2nnn(-c3ccccc3)c2C)cc1,24% (active)
17,COc1ccc2nc3cc(Cl)ccc3c(Nc3cc(CN4CCCC4)c(O)c(CN4CCCC4)c3)c2n1,-60.1% (inactive)
18,CC(C)n1cc(CN2CCC(C(=O)Nc3cccc(-c4cccc(Cl)c4)c3)CC2)cn1,-96.7% (inactive)
